From a collection of fitness landscapes (doi:10.1016/j.celrep.2020.107928)
The full ranking holds about 81,000 sequences; the median of “one-hybrid fitness for binding parS DNA” is about -0.17, and the highest 2% start at about 0.51. This excerpt belongs to a sample that is enriched for the highest values.

B1: Caulobacter ParB omega fusion; a variant is named by its letters at X, in order, B8GW30 (parent)
chain: MESVVVGEPGMSEGRRGLGRGLSALLGEVDAAPAQAPGEQLGGSREAPIEILQRNPDQPRRTFREEDLEDLSNSIREKGVLQPILVRPSPDTAGEYQIVAGERAWRAAQRAGLKTVPIMVRELDDLAVLEIGIIENVQRADLNVLEEALSYKVLMEKFERTQENIAQTIGKSXSHVANXMRLLXLPDEVQSYLVSGELTAXHARAIAAAADPVALAKQIIEGGLSVRETEALARKAPNLSAGKSKGGRPPRVKDTDTQALESDLSSVLGLDVSIDHRGSTGTLTITYATLEQLDDLCNRLTRGI

Variants of: B1
Assay: one-hybrid fitness for binding parS DNA (scaled: cognate 1, non-cognate 0); higher = stronger binding
Conditions: with parS DNA site
In short: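 Caulobacter ParB libraries with four specificity codons randomised were screened by bacterial one-hybrid selection in the E. coli USO strain, using a HIS3 reporter whose site lies 19 bp from the promoter. Selection ran for 48 hours at 37°C on M9 lacking histidine, with 0.1 mM IPTG and 5 mM 3-AT. Plasmids were Illumina-sequenced before and after selection, three replicate libraries were pooled, and variants with under 10 reads were dropped. Fitness is the log change in each variant's read ratio to wild type, rescaled against the cognate and non-cognate sites.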

Row | Variant | one-hybrid fitness for binding parS DNA
1 | ADCT | ≤ 0.2
2 | ENNV | ≤ 0.2
3 | DYSL | ≤ 0.2
4 | RPCY | ≤ 0.2
5 | RCCY | 0.526
6 | RSCY | 0.47
7 | RMCY | 0.509
8 | WWVS | ≤ 0.2
9 | TIHD | ≤ 0.2
10 | VITG | ≤ 0.2
11 | YPSN | ≤ 0.2
12 | RLIY | 0.437
13 | RLIK | ≤ 0.2
14 | RLIG | 0.934
15 | RLPP | ≤ 0.2
16 | RLPH | ≤ 0.2
17 | RLPG | 0.755
18 | NLNR | ≤ 0.2
19 | YYRR | ≤ 0.2
20 | VLMH | ≤ 0.2
21 | LVRM | ≤ 0.2
22 | KHKS | ≤ 0.2
23 | DGAP | ≤ 0.2
24 | RWTH | ≤ 0.2
25 | RWTT | 0.705
26 | RWTC | 0.79

Row | Variant | one-hybrid fitness for binding parS DNA
27 | RWTG | 0.824
28 | RWTF | ≤ 0.2
29 | RWTS | 0.956
30 | RWTP | ≤ 0.2
31 | RWTR | ≤ 0.2
32 | RWTN | 0.338
33 | RWTQ | ≤ 0.2
34 | RWTY | 0.37
35 | RWTD | ≤ 0.2
36 | SCKV | ≤ 0.2
37 | RMTE | ≤ 0.2
38 | EKPG | ≤ 0.2
39 | PAYN | ≤ 0.2
40 | HTMF | ≤ 0.2
41 | AKDP | ≤ 0.2
42 | FKSC | ≤ 0.2
43 | TTMG | ≤ 0.2
44 | PSRP | ≤ 0.2
45 | QMFV | ≤ 0.2
46 | YLKH | 0.358
47 | HKTR | ≤ 0.2
48 | KKHM | ≤ 0.2
49 | RCHA | 0.626
50 | RNHA | 0.438
51 | RWHA | 0.378
52 | RDHA | ≤ 0.2

Row | Variant | one-hybrid fitness for binding parS DNA
53 | RLHA | 0.592
54 | DLHA | ≤ 0.2
55 | RAHA | 0.613
56 | RPHA | ≤ 0.2
57 | RGHA | 0.238
58 | NAHA | ≤ 0.2
59 | RSHA | 0.592
60 | LRPS | ≤ 0.2
61 | RCFW | 0.256
62 | MCTC | ≤ 0.2
63 | CVPM | ≤ 0.2
64 | SGES | ≤ 0.2
65 | ADNQ | ≤ 0.2
66 | SFPL | ≤ 0.2
67 | TQVG | ≤ 0.2
68 | TFSM | ≤ 0.2
69 | PVIS | ≤ 0.2
70 | NTHA | ≤ 0.2
71 | DTHA | ≤ 0.2
72 | PFHA | ≤ 0.2
73 | RTHA | 0.61
74 | DMHA | ≤ 0.2
75 | AFHA | ≤ 0.2
76 | RHHA | 0.526
77 | RFHA | 0.53
78 | RMHA | 0.603
